Hits are enriched below; roughly 2.3% of the tested compounds scored in any of these assays.
FUS yeast rescue – rescues growth of FUS-expressing yeast | actives 0.24% (n = 390,000) | Potency, µM (top dose mostly 76.6 µM), hits mostly activators | S. cerevisiae FUS-expressing, growth rescue, OD600, 24 h;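 note: potency is the fitted concentration of half-maximal effect; plate controls were DMSO vehicle for no effect and reference control for full effect; nearly all actives have a fitted effect of over 55% in size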
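Quantitative HTS measuring growth restoration of FUS-toxic yeast. Galactose-induced cells (OD 0.005) were exposed 24hr at 30C to compounds at several concentrations, then absorbance at 600 nm was recorded.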
Abeta yeast res – restores growth of yeast expressing A-beta42 peptide | yeast expressing A-beta42, growth rescue, OD600, 48 h; response scale: 0% DMSO, 100% iron-clioquinol control | actives 0.063% (n = 410,000) | Potency, µM (doses to about 46.1 µM), hits mostly activators; note: potency is the fitted concentration of half-maximal effect; nearly all actives have a fitted effect of over 55% in size
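Yeast A-beta toxicity model in growth medium with pinned compounds, 48 h at 30 C; growth read as absorbance at 600 nm. Normalized to FeCl3/clioquinol equimolar mix (positive) and DMSO (negative).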
CCT chaperon mod – cytosolic chaperonin activity modulation; activity change, % (concentration not given with the values), hits read low; actives 0.3% (n = 360,000); AID 651819; purified chaperonin ATPase assay, HTRF ADP detection, 30 min; in the data active = activity change below about -30%; note: % is set by controls: 0 for no effect and ±100 for the full control effect
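TRiC at 40 or 20 nM final (batch-dependent) in 30 mM Tris pH 7.4, 100 mM KCl, 5 mM MgCl2, 1 mM DTT, with compound at single 76 uM and 10 uM ATP, 30 min at 37 deg C. ADP detected by HTRF Transcreener, 665/615 ratio.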
TDP43 rescue – TDP-43 toxicity inhibition in yeast; TDP-43 expressing yeast growth rescue, BacTiter-Glo, 24 h; Potency, µM (top dose mostly 46.1 µM), for the others: top-dose growth rescue (activation), hits mostly activators; actives 1.8% (n = 410,000); note: potency is the fitted concentration of half-maximal effect; % of control where 0% means no effect; nearly all actives have a fitted effect of over 50% in size
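In this qHTS, compounds that restore growth of yeast expressing TDP-43 appear as activators. Cells (OD600=0.02, galactose medium, raffinose-pregrown) are incubated with compound 24 hr at 30 deg C and growth is quantified by BacTiter-Glo.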
aSyn yeast inh – rescues yeast growth from alpha-synuclein toxicity; actives 0.14% (n = 370,000); Potency, µM (top dose mostly 46.1 µM), for the others: top-dose growth rescue (activation), hits mostly activators; AID 652106; Yeast expressing alpha-synuclein, growth rescue, BacTiter-Glo, 24 h; note: potency is the fitted concentration of half-maximal effect; % of control where 0% means no effect; nearly all actives have a fitted effect of over 65% in size
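Galactose-induced alpha-syn yeast (OD600=0.02, raffinose-pregrown) + pinned cpd, 24 hr, 30 deg C; growth by BacTiter-Glo luminescence. Growth restoration scores as activation.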
MmCpn inh – inhibitors of Methanococcus maripaludis chaperonin TRiC (MmCpn) | purified Mm-Cpn ATPase, ADP Transcreener TR-FRET | Potency, µM (titrated, usually from 76.9 µM), for inactives: at the highest dose activity, negative = inhibition, most hits filed as inhibitors | actives 0.031% (n = 330,000); note: potency is the fitted concentration of half-maximal effect; % is set by controls: 0 for no effect and ±100 for the full control effect; nearly all actives have a fitted effect of over 80% in size
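ATPase read-out: TR-FRET ADP immunoassay (anti-ADP Eu cryptate vs ADP-d2), ex 320 nm, em 590/665 nm; signal drops as ADP forms. Enzyme 25 nM, ATP 10 uM, 30 min at 37°C after 10 min compound preincubation.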
* = called active by the depositor; i = inactive; u = inconclusive; x = no result given; [ ] = remark or other dose. Unless noted, calls come from the whole dose curve; as a rule, active = well fitted curve in the direction sought with a large enough effect; inconclusive = small, poorly fitted or top-dose-only effect, or another doubt; inactive = no such curve, though single readings can be large; an effect the other way counts as inactive or inconclusive.

SMILES	FUS yeast rescue	Abeta yeast res	CCT chaperon mod	TDP43 rescue	aSyn yeast inh	MmCpn inh
CCOC(=O)C1CCN(C(=O)c2cc3c(-c4ccc(OC)c(OC)c4)nn(C)c3s2)CC1	i	i	-1	14µM*	-12%	0%
CCOC(=O)c1oc2c(c1C)-c1nn(Cc3ccccc3Cl)cc1CC2	i	i	x	10%	x	x
O=C(CN(Cc1ccco1)C(=O)CNS(=O)(=O)c1ccc(Cl)cc1)NCC1CCCO1 (configuration not stated)	i	i	0	-9%	1%	0%
Cc1ccccc1N1C(=O)c2sc3nc4c(c(=O)n3c2C1=O)CCC4	u	i	-1	u	16%	-3%
COc1ccc(OC)c(-c2nn(-c3ccccc3)cc2C(=O)N2CCc3ccccc3C2)c1	u	i	1	13µM*	-2%[1.84 µM]	-9%
CCc1cc(C(=O)NNC(=S)Nc2cccc(C)c2)cs1	i	i	-1	u	-4%	-2%
O=C(NCc1ccccc1)c1ccccc1	i	i	4	19%	1%	x
COc1ccc(C(=O)CSc2nnc(-c3cccs3)o2)cc1OC	i	x	x	x	x	x
CCS(=O)(=O)N1Cc2ccccc2CC1C(=O)Nc1ccc(OC)c(OC)c1 (configuration not stated)	i	i	1	-20%	-4%	-9%
COc1ccc(OC)c(/C=C(\C)C(=O)c2c(C)cc(C)[nH]c2=O)c1	i	i	-42*	-1%	-3%	x
O=S(=O)(NCCc1csc(-c2ccc(C(F)(F)F)cc2)n1)c1ccc2c(c1)OCCO2	i	u	-3	25µM*	-1%	2%
CCCc1cc(C(=O)Nc2ccc(C(=O)c3ccccc3)cc2)n(C)n1	i	i	2	25µM*	-8%	2%
Cc1nn(C)c2ncc(C(=O)c3ccccc3O)cc12	i	i	0	24%	5%	-2%
C[C@@H](NC(=O)c1ccc(C#Cc2cccc(F)c2)cn1)C(C)(C)O	i	x	x	x	x	x
Oc1cccc2ccc(/C=C/c3ccccc3Br)nc12	i	u	0	-66%	u	3%
Brc1cccc(-c2nc3ccc(Br)cn3c2Cc2ccccc2)c1	i	i	0	28µM*	-8%	x
Cn1cc(C(=O)c2cccc(Cl)c2Cl)cc1C(=O)O	i	i	1	0%	-2%	0%
O=CNc1cc(-c2ccccc2Oc2ccccc2)cn2c(-c3ccc(F)cc3)cnc12	u	i	0	16µM*	20%	x
COc1ccc(NC(=S)NNC(=O)C2CC2c2ccc(C)cc2)cc1 (configuration not stated)	x	i	-1	u	4%	3%
O=S(=O)(Nc1nc(SCc2ccc(Cl)cc2)n[nH]1)c1ccc(F)cc1	i	u	0	20µM*	0%	1%
Cc1cccc(C(=O)Nc2sc3c(c2C(=O)O)CCC3)c1	i	i	2	-2%	-4%	0%
COCc1ccccc1C1=CC(=O)C[C@H](c2ccc(OC)cc2)C1	i	i	-3	11µM*	9%	-11%
Cc1ccc(NC(=S)NC(=O)C2CCCC2)c(Br)c1	i	u	-1	14µM*	1%[1.84 µM]	-6%
O=C(CSc1nnc(-c2ccccc2)n1-c1ccc(Cl)cc1)Nc1cccc2ccccc12	i	x	x	x	x	x
COc1ccc(NC(=O)NCCCN2CCN(c3ccc(F)cc3)CC2)cc1OC	i	x	x	x	x	x
SMILES	FUS yeast rescue	Abeta yeast res	CCT chaperon mod	TDP43 rescue	aSyn yeast inh	MmCpn inh
NC(=S)c1cnn2c(-c3cccc(C(F)(F)F)c3)ccnc12	i	6.3µM*	-2	u	-11%	-7%
O=C(CSc1nnc(SCc2cccc3ccccc23)s1)Nc1ccc(C(=O)O)cc1	i	i	-1	-26%	0%	1%
COc1cccc(-c2ccc3c(N)c(C(=O)c4ccc(F)cc4)sc3n2)c1	i	i	x	u	x	x
CCOc1cc(C2C(C(=O)OC)=C(C)NC3=C2C(=O)c2ccccc23)cc(Br)c1OCC (configuration not stated)	i	i	x	-2%	x	x
CC[C@@H](CCCc1ccc(OC)cc1)CCC(=O)N(c1ccccc1)c1ccccc1	i	x	x	x	x	x
COc1ccc2cc(CNc3ccc(C)cc3)c(=O)n(CC(=O)Nc3ccc(OC)c(Cl)c3)c2c1	i	i	x	14%	1%	x
COc1ccc(-c2nc3n(c(=O)c2C#N)CCCS3)cc1	i	u	0	16µM*	5%	-15%
Cc1cc(NC(=O)CS(=O)(=O)c2ccc(Cl)cc2)no1	i	i	-87*	11%	0%	3%
Cc1ccc(Nc2ncc(C(=O)N3CCN(c4ccc(F)cc4)CC3)c3ccccc23)cc1Cl	i	i	x	13µM*	x	x
Cc1c(CC(=O)N2CCC(O)CC2)c(=O)oc2cc3c(cc12)CCC1(CCCCC1)O3	32µM*	i	1	2%	2%	x
CCC1Sc2ccc(S(=O)(=O)Nc3ccc(OC)c(OC)c3)cc2NC1=O (configuration not stated)	i	i	-35*	-5%	-5%	2%
Cc1cc(-c2ccc(N=Nc3c(S(=O)(=O)O)cc4cc(S(=O)(=O)O)cc(N)c4c3O)c(C)c2)ccc1N=Nc1c(S(=O)(=O)O)cc2cc(S(=O)(=O)O)cc(N)c2c1O	x	x	x	x	x	32µM*
O=C(NCc1nc2ccccc2[nH]1)C1=C[C@@H](C2CCCCC2)C[C@@H](OCc2ccc(CO)cc2)O1	32µM*	i	0	21%	5%	x
COc1ccc(NC(=O)CN(C)S(=O)(=O)c2ccc(Cl)cc2)c([N+](=O)[O-])c1	i	i	-1	-16%	1%	-7%
Cc1ccc2c(c1)N(C(=O)C1CCN(S(=O)(=O)c3c(C)noc3/C=C/c3ccccc3F)CC1)CCO2	i	i	x	23%	x	x
CCn1c(SCc2nc(-c3ccccc3)no2)nc2ccccc21	i	i	-1	16µM*	6%	1%
CCN1/C(=C/C=C/C=C/c2sc3ccccc3[n+]2CC)Sc2ccccc21	x	x	x	x	-65%	32µM*
Cc1cccc(NC(=O)c2cc(S(=O)(=O)N(C)c3ccc(F)cc3)ccc2Cl)n1	i	i	2	11µM*	-4%	2%
COC(=O)[C@]12C[C@H](CC(=O)NCc3ccc(OC)c(OC)c3)C(=O)N(CCC3=CCCCC3)C1=C[C@H](C1CCCC1)O[C@@H]2C	14µM*	x	x	x	x	x
Cc1cc(NCc2ccccc2)nc(-c2ccccc2O)n1	i	i	0	11µM*	-12%	-4%
CCOC(=O)c1cnc2c(OC)cccc2c1N1CCN(c2ccccc2F)CC1	i	i	x	11µM*	x	x
c1ccc(N=c2nc(-c3ccccc3)n(-c3ccccc3)s2)cc1	x	x	x	x	-26%	x

Screening data as filed in PubChem BioAssay.
